Measurements reported in paper PMC7862700, “An all-to-all approach to the identification of sequence-specific readers for epigenetic DNA modifications on cytosine”.

These sequences were tested against T1, ETS2 (Homo sapiens, UniProt P15036 1-469) (assay: DAPPL (digital affinity profiling via proximity ligation, sequencing); 10 mM Tris-HCl pH 7.5, 50 mM NaCl, 1 mM DTT, 4% glycerol, room temperature, 30 min; GST-TFs on glutathione beads, 16-mer random dsDNA library, 0.1% formaldehyde crosslink after washing; high values mean tight binding). Conditions: protein: recombinant; tags: N-terminal GST; dsDNA, one strand shown.
T1 sequence: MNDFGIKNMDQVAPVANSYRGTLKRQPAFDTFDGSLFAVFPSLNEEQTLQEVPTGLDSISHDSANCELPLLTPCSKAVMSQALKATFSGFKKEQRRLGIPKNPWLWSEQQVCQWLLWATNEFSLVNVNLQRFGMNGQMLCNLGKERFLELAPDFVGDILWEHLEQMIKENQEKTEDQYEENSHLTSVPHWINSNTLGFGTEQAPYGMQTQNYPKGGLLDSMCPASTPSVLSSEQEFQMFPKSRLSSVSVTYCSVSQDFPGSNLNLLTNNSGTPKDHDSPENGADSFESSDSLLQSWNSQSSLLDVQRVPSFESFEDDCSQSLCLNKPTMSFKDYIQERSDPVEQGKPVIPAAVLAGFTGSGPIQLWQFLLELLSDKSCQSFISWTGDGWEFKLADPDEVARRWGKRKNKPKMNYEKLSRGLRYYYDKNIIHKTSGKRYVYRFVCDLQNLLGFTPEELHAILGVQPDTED
In short: (§1)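 Yeast served to express human transcription factors as GST fusions, which were then captured on glutathione beads and labelled with DNA barcodes. Pooled with a tag-only sample, they were incubated with 200 nmole of a 16-mer random double-stranded DNA library for 30 min at room temperature in Tris/NaCl/DTT/glycerol buffer, washed, crosslinked with 0.1% formaldehyde, ligated by proximity, amplified by PCR and sequenced. Dividing each hexamer's read frequency for a factor by its frequency for the tag-only sample gives the binding signal.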
In the case of GATGAA, the binding signal is reported as 1.19 fold enrichment (6-mer frequency, TF over GST control). For TGCGTA, the binding signal was 1.19 fold enrichment (6-mer frequency, TF over GST control). TGGGTT was tested, and the binding signal was 1.06 fold enrichment (6-mer frequency, TF over GST control). CTTGTT was tested, and the binding signal was 1.15 fold enrichment (6-mer frequency, TF over GST control). In the case of TCGACG, the binding signal is reported as 1.07 fold enrichment (6-mer frequency, TF over GST control). In the case of TATCTG, the binding signal is reported as 1.11 fold enrichment (6-mer frequency, TF over GST control). TCGTAC was tested, and the binding signal was 1.07 fold enrichment (6-mer frequency, TF over GST control). With GAAAAC the binding signal was 1.11 fold enrichment (6-mer frequency, TF over GST control). ACTCGC was tested, and the binding signal was 1.14 fold enrichment (6-mer frequency, TF over GST control). GGATCC was tested, and the binding signal was 1.22 fold enrichment (6-mer frequency, TF over GST control). In the case of GCTCGT, the binding signal is reported as 1.12 fold enrichment (6-mer frequency, TF over GST control). CCTGGG was tested, and the binding signal was 1.14 fold enrichment (6-mer frequency, TF over GST control). In the case of AAAGGT, the binding signal is reported as 1.04 fold enrichment (6-mer frequency, TF over GST control). In the case of CTCGGT, the binding signal is reported as 1.11 fold enrichment (6-mer frequency, TF over GST control). TCTGTA was tested, and the binding signal was 1.27 fold enrichment (6-mer frequency, TF over GST control). With AAGCAC the binding signal was 1.17 fold enrichment (6-mer frequency, TF over GST control). For CACGCG, the binding signal was 1.13 fold enrichment (6-mer frequency, TF over GST control). For CGCTAG, the binding signal was 1.03 fold enrichment (6-mer frequency, TF over GST control). In the case of ACACGA, the binding signal is reported as 1.08 fold enrichment (6-mer frequency, TF over GST control). With TGCGTT the binding signal was 1.09 fold enrichment (6-mer frequency, TF over GST control). With CACTGG the binding signal was 1.01 fold enrichment (6-mer frequency, TF over GST control). TAAGCC was tested, and the binding signal was 1.15 fold enrichment (6-mer frequency, TF over GST control). In the case of TGGTAG, the binding signal is reported as 1.04 fold enrichment (6-mer frequency, TF over GST control). For ACCGTC, the binding signal was 1.28 fold enrichment (6-mer frequency, TF over GST control). For GCACGA, the binding signal was 1.03 fold enrichment (6-mer frequency, TF over GST control). With CCACAA the binding signal was 1.23 fold enrichment (6-mer frequency, TF over GST control). For GAAAAA, the binding signal was 1.2 fold enrichment (6-mer frequency, TF over GST control). AAGCAA was tested, and the binding signal was 1.11 fold enrichment (6-mer frequency, TF over GST control). For ATCATA, the binding signal was 1.03 fold enrichment (6-mer frequency, TF over GST control). CATGAA was tested, and the binding signal was 1.07 fold enrichment (6-mer frequency, TF over GST control). For CTCCAT, the binding signal was 1.36 fold enrichment (6-mer frequency, TF over GST control). In the case of TCCACG, the binding signal is reported as 1.09 fold enrichment (6-mer frequency, TF over GST control). In the case of ATGCTG, the binding signal is reported as 1.18 fold enrichment (6-mer frequency, TF over GST control). In the case of CTGGGT, the binding signal is reported as 1.09 fold enrichment (6-mer frequency, TF over GST control). In the case of TTACGA, the binding signal is reported as 1.14 fold enrichment (6-mer frequency, TF over GST control). For TCCACC, the binding signal was 1.21 fold enrichment (6-mer frequency, TF over GST control). In the case of TGCCGA, the binding signal is reported as 1.08 fold enrichment (6-mer frequency, TF over GST control). ACTCGA was tested, and the binding signal was 1.33 fold enrichment (6-mer frequency, TF over GST control). With TGAAAA the binding signal was 1.11 fold enrichment (6-mer frequency, TF over GST control). AACAGC was tested, and the binding signal was 1.08 fold enrichment (6-mer frequency, TF over GST control).

These sequences were tested against T2, SPDEF (Homo sapiens, UniProt O95238 1-335) in the same assay as above. Conditions: protein: recombinant; tags: N-terminal GST; dsDNA, one strand shown.
T2 sequence: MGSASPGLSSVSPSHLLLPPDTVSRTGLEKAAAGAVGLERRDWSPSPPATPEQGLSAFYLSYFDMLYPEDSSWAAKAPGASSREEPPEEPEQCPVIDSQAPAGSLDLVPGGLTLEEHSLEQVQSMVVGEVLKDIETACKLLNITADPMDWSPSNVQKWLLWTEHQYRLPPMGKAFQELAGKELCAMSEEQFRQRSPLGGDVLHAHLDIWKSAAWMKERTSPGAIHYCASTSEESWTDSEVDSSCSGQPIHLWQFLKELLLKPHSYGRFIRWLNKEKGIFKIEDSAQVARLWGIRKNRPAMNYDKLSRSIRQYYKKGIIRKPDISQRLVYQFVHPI
In short: as §1
GATGAA was tested, and the binding signal was 1.15 fold enrichment (6-mer frequency, TF over GST control). TGCGTA was tested, and the binding signal was 1.12 fold enrichment (6-mer frequency, TF over GST control). TGGGTT was tested, and the binding signal was 1.05 fold enrichment (6-mer frequency, TF over GST control). In the case of CTTGTT, the binding signal is reported as 1.05 fold enrichment (6-mer frequency, TF over GST control). TCGACG was tested, and the binding signal was 1.05 fold enrichment (6-mer frequency, TF over GST control). With TATCTG the binding signal was 1.13 fold enrichment (6-mer frequency, TF over GST control). In the case of TCGTAC, the binding signal is reported as 1.06 fold enrichment (6-mer frequency, TF over GST control). In the case of GAAAAC, the binding signal is reported as 1.07 fold enrichment (6-mer frequency, TF over GST control). For GGATCC, the binding signal was 2.07 fold enrichment (6-mer frequency, TF over GST control). For GCTCGT, the binding signal was 1.15 fold enrichment (6-mer frequency, TF over GST control). In the case of CCTGGG, the binding signal is reported as 1.11 fold enrichment (6-mer frequency, TF over GST control). AAAGGT was tested, and the binding signal was 1.11 fold enrichment (6-mer frequency, TF over GST control). CTCGGT was tested, and the binding signal was 1.02 fold enrichment (6-mer frequency, TF over GST control). In the case of TCTGTA, the binding signal is reported as 1.26 fold enrichment (6-mer frequency, TF over GST control). For AAGCAC, the binding signal was 1.29 fold enrichment (6-mer frequency, TF over GST control). With CACGCG the binding signal was 1.23 fold enrichment (6-mer frequency, TF over GST control). CGCTAG was tested, and the binding signal was 1.08 fold enrichment (6-mer frequency, TF over GST control). For ACACGA, the binding signal was 1.03 fold enrichment (6-mer frequency, TF over GST control). For TGCGTT, the binding signal was 1.08 fold enrichment (6-mer frequency, TF over GST control). With CACTGG the binding signal was 1.02 fold enrichment (6-mer frequency, TF over GST control). TAAGCC was tested, and the binding signal was 1.12 fold enrichment (6-mer frequency, TF over GST control). In the case of ACCGTC, the binding signal is reported as 1.35 fold enrichment (6-mer frequency, TF over GST control). GCACGA was tested, and the binding signal was 1 fold enrichment (6-mer frequency, TF over GST control). In the case of CCACAA, the binding signal is reported as 1.14 fold enrichment (6-mer frequency, TF over GST control). For ATCATA, the binding signal was 1.03 fold enrichment (6-mer frequency, TF over GST control). With CATGAA the binding signal was 1.03 fold enrichment (6-mer frequency, TF over GST control). In the case of CTCCAT, the binding signal is reported as 1.39 fold enrichment (6-mer frequency, TF over GST control). TCCACG was tested, and the binding signal was 1.1 fold enrichment (6-mer frequency, TF over GST control). In the case of ATGCTG, the binding signal is reported as 1.11 fold enrichment (6-mer frequency, TF over GST control). For CTGGGT, the binding signal was 1.08 fold enrichment (6-mer frequency, TF over GST control). With TTACGA the binding signal was 1.1 fold enrichment (6-mer frequency, TF over GST control). With TCCACC the binding signal was 1.1 fold enrichment (6-mer frequency, TF over GST control). TGCCGA was tested, and the binding signal was 1.05 fold enrichment (6-mer frequency, TF over GST control). ACTCGA was tested, and the binding signal was 1.29 fold enrichment (6-mer frequency, TF over GST control). TGAAAA was tested, and the binding signal was 1.01 fold enrichment (6-mer frequency, TF over GST control).

The sequences below were run against T3, ETV7 (Homo sapiens, UniProt Q9Y603 1-341) in the same assay as above. Conditions: protein: recombinant; tags: N-terminal GST; dsDNA, one strand shown.
T3 sequence: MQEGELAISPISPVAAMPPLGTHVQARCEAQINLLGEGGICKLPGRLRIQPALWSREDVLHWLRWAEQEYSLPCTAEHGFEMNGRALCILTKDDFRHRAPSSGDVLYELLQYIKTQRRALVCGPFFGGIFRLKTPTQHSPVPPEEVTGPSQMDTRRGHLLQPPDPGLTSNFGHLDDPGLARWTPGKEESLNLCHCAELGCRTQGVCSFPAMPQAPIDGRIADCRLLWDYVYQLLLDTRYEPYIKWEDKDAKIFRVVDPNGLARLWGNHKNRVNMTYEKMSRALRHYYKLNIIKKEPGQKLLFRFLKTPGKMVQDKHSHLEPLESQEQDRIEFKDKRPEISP
In short: as §1
With GATGAA the binding signal was 1.24 fold enrichment (6-mer frequency, TF over GST control). In the case of TGCGTA, the binding signal is reported as 1.01 fold enrichment (6-mer frequency, TF over GST control). For CTTGTT, the binding signal was 1.27 fold enrichment (6-mer frequency, TF over GST control). TCGACG was tested, and the binding signal was 1.05 fold enrichment (6-mer frequency, TF over GST control). In the case of TATCTG, the binding signal is reported as 1.2 fold enrichment (6-mer frequency, TF over GST control). For TCGTAC, the binding signal was 1.15 fold enrichment (6-mer frequency, TF over GST control). GAAAAC was tested, and the binding signal was 1.13 fold enrichment (6-mer frequency, TF over GST control). In the case of ACTCGC, the binding signal is reported as 1.09 fold enrichment (6-mer frequency, TF over GST control). In the case of GCTCGT, the binding signal is reported as 1.11 fold enrichment (6-mer frequency, TF over GST control). For CCTGGG, the binding signal was 1.39 fold enrichment (6-mer frequency, TF over GST control). In the case of AAAGGT, the binding signal is reported as 1.07 fold enrichment (6-mer frequency, TF over GST control). With CTCGGT the binding signal was 1.05 fold enrichment (6-mer frequency, TF over GST control). TCTGTA was tested, and the binding signal was 1.03 fold enrichment (6-mer frequency, TF over GST control). In the case of AAGCAC, the binding signal is reported as 1.3 fold enrichment (6-mer frequency, TF over GST control). CACGCG was tested, and the binding signal was 1.13 fold enrichment (6-mer frequency, TF over GST control). For ACACGA, the binding signal was 1.11 fold enrichment (6-mer frequency, TF over GST control). For TGCGTT, the binding signal was 1.24 fold enrichment (6-mer frequency, TF over GST control). For CACTGG, the binding signal was 1.03 fold enrichment (6-mer frequency, TF over GST control). TAAGCC was tested, and the binding signal was 1.1 fold enrichment (6-mer frequency, TF over GST control). With TGGTAG the binding signal was 1.18 fold enrichment (6-mer frequency, TF over GST control). For ACCGTC, the binding signal was 1.09 fold enrichment (6-mer frequency, TF over GST control). GCACGA was tested, and the binding signal was 1.19 fold enrichment (6-mer frequency, TF over GST control). With GAAAAA the binding signal was 1.16 fold enrichment (6-mer frequency, TF over GST control). AAGCAA was tested, and the binding signal was 1.05 fold enrichment (6-mer frequency, TF over GST control). With ATCATA the binding signal was 1.1 fold enrichment (6-mer frequency, TF over GST control). In the case of CTCCAT, the binding signal is reported as 1.13 fold enrichment (6-mer frequency, TF over GST control). In the case of TCCACG, the binding signal is reported as 1.06 fold enrichment (6-mer frequency, TF over GST control). CTGGGT was tested, and the binding signal was 1.1 fold enrichment (6-mer frequency, TF over GST control). With TTACGA the binding signal was 1.1 fold enrichment (6-mer frequency, TF over GST control). In the case of TCCACC, the binding signal is reported as 1.12 fold enrichment (6-mer frequency, TF over GST control). TGCCGA was tested, and the binding signal was 1.15 fold enrichment (6-mer frequency, TF over GST control).
